Measurements: PubChem BioAssay (Tox21)
Results filed as inconclusive are left out. Where a call stands in place of a potency, no number is given. Calls of active or inactive are those of the source. Calls come from the whole dose curve.

The compounds below were run on estrogen-related receptor alpha (ERRalpha) with PGC-1alpha coactivator, human (assay: qHTS assay to identify small molecule antagonists of the estrogen related receptor signaling pathway with the pleiotropic PPARgamma coactivator (PGC) (AID 1224821; note: nearly all actives have a fitted effect of over 50% in size)). Details: ERR/PGC reporter cell line, luciferase, antagonist mode; series mostly up to 46.1 µM.
Text: National Center for Advancing Translational Sciences [NCATS]
NIH Chemical Genomics Center [NCGC]
U.S. Environmental Protection Agency [EPA]
National Institutes of Environmental Health Sciences [NIEHS]
National Toxicology Program [NTP]
U.S. Food and Drug Administration [FDA]
Estrogen related receptors (ERRs), the first orphan nuclear receptors discovered, play an important role in the control of cellular energy metabolism. ERRs are required for high-energy production in response to the environmental challenges. The pleiotropic PPARgamma coactivator (PGC) is a major partner of ERR and a key regulator in energy homeostasis. Together they have been implicated in the etiology of metabolic disorders such as Type 2 diabetes and metabolic syndrome. ERR-alpha was also identified as an adverse marker for breast cancer progression; ERR-alpha-positive tumors have a poor prognosis. To screen and to identify environmental compounds that perturb the ERR and PGC/ERR signaling pathways could provide valuable information for potential therapeutic or preventive measures in the treatment of metabolic disease. For identifying PGC/ERR antagonists, PGC/ERR cell line (provided by NTP) has been used to screen LOPAC library.
Tox21 Assay Protocol Summary:
The PGC/ERR cells were dispensed at 2,000 cells/5 ul/well in 1536-well white plates using a Multidrop dispenser. After the assay plates were incubated at a 37 C/5% CO2 incubator for 6 hours, 23 nL of compounds dissolved in DMSO, positive and negative controls or DMSO only was transferred to the assay plate by a pin tool. The plates were incubated at 37 C for 18 hours. 4 ul/well of One-Glo reagent was added into the assay plates using a Flying Reagent Dispenser. After 30 min incubation at room temperature, the luminescence intensity in the plates was measured using a ViewLux plate reader.
Potency is the fitted concentration of half-maximal effect.

Row | Structure (SMILES) | Potency
1 | Cn1ccnc1 | inactive
2 | CCN(CC)CCOc1ccc(Nc2ncc3cc(-c4c(Cl)cccc4Cl)c(=O)n(C)c3n2)cc1 | inactive
3 | Nc1ncnc2c1c(-c1ccc(Oc3ccccc3)cc1)cn2C1CCCC1 | inactive
4 | CCCC[C@@]1(C2CCCC2)Cc2cc(OCC(=O)O)c(Cl)c(Cl)c2C1=O | 13.9 µM (active)
5 | O=c1ccc2c(OCCCCc3ccccc3)c3ccoc3cc2o1 | inactive
6 | C=CCc1cccc(/C=N/NC(=O)CN2CCN(Cc3ccccc3)CC2)c1O | inactive
7 | CCCn1c(=O)c(C)cn2nc(N)nc12 | inactive
8 | CC(N)=NCCCC[C@@H](N)C(=O)O | inactive
9 | NC(=Nc1ccccc1)NC(=O)c1nc(Cl)c(N)nc1N | inactive
10 | O=C(O)CCc1ccc(NCc2cccc(Oc3ccccc3)c2)cc1 | inactive
11 | C[C@H](O)C(=O)C1=Nc2c(nc(N)[nH]c2=O)NC1 | inactive
12 | Oc1ccc(C2CNCc3sccc32)cc1O (stereo not given) | inactive
13 | CCOC(=O)C1=C(O)C(=O)N(Cc2ccccc2)C1 | inactive
14 | CN(C)CCCc1cc(C(=O)Nc2ccc(-c3ccncc3)cc2)ccc1O | inactive
15 | N[C@H](CCCP(=O)(O)O)C(=O)O | inactive
16 | CCC(NC(C)C)C(O)c1ccc(O)c(O)c1 (stereo not given) | inactive
17 | Cn1c(=O)c2[nH]c(-c3ccccc3)nc2n(C)c1=O | inactive
18 | CC(=O)/C(C)=N/O | inactive
19 | Nc1nc2c(nc(Br)n2C2OC3COP(=O)(O)O[C@@H]3C2O)c(=O)[nH]1 (stereo not given in full) | inactive
20 | COc1ccc2c(c1)c(CC(=O)O)c(C)n2C(=O)c1ccccc1 | inactive

Row | Structure (SMILES) | Potency
21 | COc1cccc(-c2cc(=O)c3ccccc3o2)c1N | inactive
22 | Cc1cccc(/C=C/c2ccccc2)n1 | inactive
23 | CCCCC[C@H](CC(=O)NO)C(=O)N[C@H](C(=O)N1CCC[C@H]1CO)C(C)C | 10.2 µM (active)
24 | COc1ccc(CCn2nnnc2C2(c3ccc(C)cc3)CC2)cc1 | inactive
25 | Nc1ncnc2c1nc(Br)n2C1OC2COP(=O)(O)O[C@@H]2C1O (stereo not given in full) | inactive
26 | O=c1cc(-c2ccccc2F)[nH]c2cc3c(cc12)OCO3 | inactive
27 | O=c1cc(O)cc(/C=C/c2ccc(O)c(O)c2)o1 | inactive
28 | CC(=O)O[C@H]1C[C@@H]2CC[C@@H]3[C@H](CC[C@@]4(C)[C@H]3C[C@H]([N+]3(C)CCCCC3)[C@@H]4OC(C)=O)[C@@]2(C)C[C@@H]1[N+]1(C)CCCCC1 | inactive
29 | NC(=O)C(=O)O | inactive
30 | CN(C)S(=O)(=O)c1ccc2c(c1)/C(=C/c1cc3c([nH]1)CCCC3)C(=O)N2 | inactive
31 | CC[C@H]1OC(=O)[C@H](C)[C@@H](O[C@H]2C[C@@](C)(OC)[C@@H](O)[C@H](C)O2)[C@H](C)[C@@H](O[C@@H]2O[C@H](C)C[C@H](NC)[C@H]2O)[C@](C)(O)C[C@@H](C)CN(C)[C@H](C)[C@@H](O)[C@]1(C)O | inactive
32 | COc1cc2c(CCNC(C)=O)c[nH]c2cc1O | inactive
33 | O=C1NC(=O)C(c2ccccc2[N+](=O)[O-])=C1Nc1ccc(O)c(Cl)c1 | inactive
34 | C[C@@H](NCCc1ccc(O)cc1)[C@@H](O)c1ccc(O)cc1 | inactive
35 | COc1ccc2c(c1)CCC1C2CC[C@@]2(C)C1CC[C@@H]2NCCCCCCN1C(=O)CCC1=O (stereo not given in full) | inactive
36 | CC1=C(C(=O)O)N2C(=O)[C@@H](NC(=O)C(N)c3ccccc3)[C@H]2SC1 (stereo not given in full) | inactive
37 | Cn1cc(C2=C(c3ccc(Cl)cc3Cl)C(=O)NC2=O)c2ccccc21 | inactive
38 | O=C(O)C1=CCNCC1 | inactive
39 | COC(=O)c1c(C)[nH]c(C)c1C(=O)c1ccccc1Cc1ccccc1 | inactive
40 | N[C@@H](Cc1cnc[nH]1)C(=O)O | inactive
